Vaccinia mCherry: inhibitors of vaccinia virus infection (mCherry reporter signal); Potency, µM (highest dose often 36.5 µM), hits mostly inhibitors; 310,000 tested, 0.63% active; Vaccinia virus mCherry reporter infection, fluorescence; calls by dose curve; tested in A549 cells; also: nearly all actives have a fitted effect of over 35% in size
Vaccinia Venus: inhibitors of vaccinia virus (Venus reporter); AID 720580; Potency, µM (doses to about 36.5 µM), actives largely listed as inhibitors; Vaccinia virus Venus reporter expression, fluorescence; 330,000 tested, 0.46% active; calls by dose curve; tested in A549 cells; also: nearly all actives have a fitted effect of over 30% in size
HCV inhibitor: inhibitors of hepatitis C virus infection | Huh7.5.1 HCVcc-Cre infection, luciferase reporter, 44 h | Potency, µM (highest dose often 41.8 µM), actives largely listed as inhibitors | 340,000 tested, 3.4% active; active = well fitted inhibition curve with a large enough effect; inconclusive = small, poorly fitted or top-dose-only effect, or another doubt; inactive = no such curve, though single readings can be large or run the other way
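Cells (1,000/well) were plated 4 h before compound, then infected with HCVcc-Cre virus (~0.5 moi). After 44 h further culture, infection was read as luciferase luminescence following a 15 min substrate incubation at room temperature.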
Numbers stand for hits; i = inactive; ? = inconclusive; nt = no result shown; ! = a repeat was not active; [ ] = another dose, or the depositor's remark. An excerpt weighted towards active compounds, which were near 3.3% of everything screened.

SMILES | Vaccinia mCherry | Vaccinia Venus | HCV inhibitor
COc1cc2c(cc1OC)C1(CCCC1)C(N)=C2C#N | nt | ? | 3.16µM
Cc1nc(N2CCN(Cc3ccccc3)CC2)c(C#N)c2c1COC(C)(C)C2 | nt | i | 11µM
NC(CCc1ccccc1)c1csc(NC(=O)Nc2cccc(Cl)c2)n1 (stereo not drawn) | i | i | nt
O=C(N/N=C\c1cc(Cl)ccc1O)c1ccc(S(=O)(=O)N2CCCCC2)cc1 | 13µM | ? | 3.5µM
NC(=O)c1ccc[n+](CC(=O)c2ccccc2)c1 | ? | i | 0.56µM
O=C(Cn1ncc2c3ccccc3n(Cc3cccc(Cl)c3)c2c1=O)NC1CCCCCC1 | ? | i | nt
Cc1ccccc1CN1[C@H]2CCCC[C@@H]2OCCS1(=O)=O | i | i | nt
COc1ccc(-c2cccc(NC(=O)c3ccc4c(c3)OCO4)c2)nn1 | i | i | 15.8µM
COc1ccccc1OCC(=O)Nc1sc2c(c1C(=O)NCC1CCCO1)CCC2 (stereo not drawn) | i | i | 0.89µM
Cc1ccc(-c2[nH]ncc2/C=N/n2c(COc3ccccc3)nc3ccccc3c2=O)cc1 | i | ? | 11µM
c1nc(SSc2ncc3n[nH]nc3n2)nc2n[nH]nc12 | i | i | nt
COc1cc2ncc(S(=O)(=O)c3ccccc3)c(N3CCCC(C)C3)c2cc1OC (stereo not drawn) | ? | ? | 11µM
CN(C)c1ccc(CNC(=O)CCn2c(=O)c3cccn3c3ccc(F)cc32)cc1 | i | i | nt
CC(=O)Nc1ccc(C(=O)N/N=C/c2ccc(F)cc2)cc1 | nt | nt | i
Cc1ccc2c(c1)N(C(=O)N1CCC(C(=O)NC3CCCCCC3)CC1)CCO2 | i | i | nt
O=S1(=O)CCO[C@H]2CCCC[C@@H]2N1Cc1cccc(F)c1 | i | i | nt
COc1ccc(C(C)=O)cc1COc1ccccc1[N+](=O)[O-] | i | i | 6.3µM
CCCCNc1c(-c2ccc(-c3cccc(Cl)c3)cc2)nc2ccccn12 | ? | i | ?
Cc1ccc(C)c(COC(=O)c2cc(S(=O)(=O)N3CCCCC3)ccc2N2CCOCC2)c1 | ? | i | i
CSC(=S)NN=C(C)c1cccc(C)n1 | ? | ? | 4µM
Cc1coc2c1c(C)cc1oc(=O)c(CC(=O)NCCCN3CCCC3=O)c(C)c12 | i | i | i
O=C(OCc1cccc(C(F)(F)F)c1)c1cc([N+](=O)[O-])ccc1N1CCOCC1 | i | i | ?
COc1ccc(-c2coc3cc(O)cc(O)c3c2=O)cc1 | i | i | i[8.37 µM]
CCOC(=O)C1=C(CN2CCN(c3ccc(OC)cc3)CC2)NC(=O)NC1c1ccc(OC)cc1 (stereo not drawn) | i | i | nt
Cc1onc(-c2c(F)cccc2Cl)c1C(=O)Nc1cccc(S(=O)(=O)NC2=NCCC2)c1 | i | i | i
SMILES | Vaccinia mCherry | Vaccinia Venus | HCV inhibitor
O=C(NC1CCCN(Cc2ccc(Cl)cc2)C1)c1cccc(N2CCCC2=O)c1 (stereo not drawn) | i | i | i
Cc1cccc(NC(=O)C2CCN(S(=O)(=O)c3c(C)c(C)cc(C)c3C)CC2)n1 | i | i | ?
CCc1ccc(OCC(=O)N(Cc2cccs2)c2ccc(Cl)cc2)cc1 | i | i | nt
COc1ccc(NC(=O)CCc2nc3cccnc3n2-c2ccccc2)cc1Cl | i | i | nt
CCOC(=O)c1c(CN(CC)CC)oc2cc(Br)c(O)cc12 | ? | i | 10µM
CCN(CC)CCCNCC(=O)Nc1ccc2c(c1)CCC2 | i | i | 10µM
N#CCSc1nc2ccccc2c(=O)n1CCCC(=O)NCc1ccco1 | i | i | i
CCn1ccc(=N)cc1 | nt | i | i
ClC1=C(Cl)[C@]2(Cl)[C@@H]3[C@H]4C[C@H]([C@@H]5O[C@H]45)[C@@H]3[C@@]1(Cl)C2(Cl)Cl | i | i | nt
O=C(NC1CCCCCC1)c1cccc(N2CCCC2=O)c1 | i | i | 25µM
CCOC(=O)c1c(NC(=O)COC(=O)Cn2cnc3c2c(=O)n(C)c(=O)n3C)sc(C)c1CC | i | i | ?
COc1cc2c(cc1OC)C(COc1cccc(C(F)(F)F)c1)N(C(=O)c1ccc(S(=O)(=O)N3CCCC3)cc1)CC2 (stereo not drawn) | i | i | nt
O=C(Nc1ccc(N2CCN(C(=O)c3ccccc3)CC2)c(Cl)c1)c1ccco1 | i | ? | 10µM
CN(CC(=O)Nc1ccc(F)cc1)CC(=O)N1CCCCCC1 | nt | nt | i
COc1cccc(-c2n[nH]nc2C2=CC(=O)C[C@H](c3ccc(F)cc3)C2)c1 | i | i | nt
CCc1ccccc1Nc1nn2c(=O)c3ccc(C(=O)Nc4ccc(OC)cc4)cc3nc2s1 | i | i | nt
C=C1C(=O)c2sccc2C(c2ccc(OC)c(OC)c2)C1COC(C)=O (stereo not drawn) | 5µM | 7.1µM | 1.4µM
CCCN(CC(=O)Nc1ccccc1C)C(=O)C1CC(=O)N(c2cccc(C)c2C)C1 (stereo not drawn) | i | i | i
COc1ccccc1CNC(=O)COCc1cc(-c2ccc3c(c2)OCO3)on1 | i | i | nt
CCCN1CCC(=O)N(CCC#N)CC1 | i | i | nt
O=C(Nc1ccc(S(=O)(=O)N2CCOCC2)cc1)c1cc(-c2ccccc2O)n[nH]1 | i[7.34 µM] | i[7.34 µM] | i
